In PubChem BioAssay (NCI) one finds growth inhibition data, which are given here for eight compounds.

Each structure is given as a SMILES string. This is part of a sample that, as a whole, favours compounds with a hit. Of some 79,000 tested, about 15% had one in any assay. Active and inactive are the calls of the source. No stated cut-off is given here; in the data, active means growth inhibition above about 70%; inactive means the rest.

The nature of the assay: NCI Yeast Anticancer Drug Screen. Data for the rad52 strain (AID 147).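 Further: 0% = growth of vehicle-treated control cultures.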 To be noted: S. cerevisiae rad52 mutant growth inhibition, stronger effect = higher value. As to the method:
Growth inhibition of yeast strains with defined genetic alterations is measured as a screen for potential anti-cancer activity. Selected strains with alterations in DNA damage repair or cell cycle control were exposed to compounds and growth inhibition was measured relative to vehicle treated controls. The strain used in this assay is rad52

For the compound `Cc1ccc(SSc2ccc(C)cc2[N+](=O)[O-])c([N+](=O)[O-])c1`, the growth inhibition is, setting by setting: (at 1.2 µM) 5% (inactive); (at 3.7 µM) 19% (inactive); (at 11.0 µM) 38% (inactive); (at 33.0 µM) 77% (active); (at 100.0 µM) 86% (active).
The matching figures for `CCOC(=O)C1=C(C)NC(C)=C(C(=O)OCC)C1c1ccc(Cl)cc1`: -13% (inactive), 6% (inactive), 92% (active), 78% (active) and 92% (active).
Regarding `Cc1ccc2nc(N/N=C/c3ccc(C)s3)cc(C)c2c1`, the growth inhibition was -26% (inactive) (at 1.2 µM); -40% (inactive) (at 3.7 µM); -47% (inactive) (at 11.0 µM); 98% (active) (at 33.0 µM); 98% (active) (at 100.0 µM).
For `Cc1ccc(S(=O)(=O)N/N=C/c2c(O)ccc3ccccc23)cc1`, the growth inhibition reads like this: (at 1.2 µM) -8% (inactive); (at 3.7 µM) 9% (inactive); (at 11.0 µM) 81% (active); (at 33.0 µM) 83% (active); (at 100.0 µM) 79% (active).
As for `CCOC(=O)C1=C(C)NC(C)=C(C(=O)OCC)C1c1cccc([N+](=O)[O-])c1`, the growth inhibition (at 1.2 µM) was -90% (inactive); the growth inhibition (at 3.7 µM) is -81% (inactive); the growth inhibition (at 11.0 µM) was -35% (inactive); the growth inhibition (at 33.0 µM) was 17% (inactive); the growth inhibition (at 100.0 µM) was 73% (active).
On to `CN(C)/N=N/c1nc[nH]c1C(N)=O`, for which the growth inhibition is -2% (inactive) (at 1.2 µM); 1% (inactive) (at 3.7 µM); 8% (inactive) (at 11.0 µM); 31% (inactive) (at 33.0 µM); 95% (active) (at 100.0 µM).
As to `CC(=O)c1ccc(NCN2C(=O)c3ccccc3C2=O)cc1`, the growth inhibition (at 1.2 µM) was -31% (inactive); the growth inhibition (at 3.7 µM) was -8% (inactive); the growth inhibition (at 11.0 µM) is 28% (inactive); the growth inhibition (at 33.0 µM) was 84% (active); the growth inhibition (at 100.0 µM) is 92% (active).
On the same counts, the results for `BrC/C=C/C[P+](c1ccccc1)(c1ccccc1)c1ccccc1` are 8% (inactive), 27% (inactive), 96% (active), 98% (active) and 99% (active).
